Vif inh: blocks HIV Vif function; HEK293T cells, Vif self-association by quenched fluorescence, imaging, 24 h; inhibition, % at 7.49 µM; hit rate 0.35% among 340,000; in the data active = inhibition above about 50%, passing the limit was not always enough
esBAF inh: inhibitors of esBAF chromatin remodeling in mouse ES cells. Bmi1-luciferase knock-in reporter, 24 h; 100% = twice the neutral-well signal. reporter increase, % at 12.5 µM. hit rate 2% among 350,000. AID 602393; in the data active = activation above about 40%;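 also: 0% = median of the plate's neutral control wells and 100% = double that signal; a rise in the Bmi1 reporter signal indicates esBAF inhibition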
NadD inh: inhibitors of Staphylococcus aureus NadD | hit rate 0.78% among 360,000 | inhibition, % at 20 µM | purified NadD enzyme, colorimetric absorbance read-out; in the data active = inhibition above about 26%
SMARCA2 act: increases SMARCA2 function in MMTV reporter cells; MG213 cells, MMTV-luciferase reporter, dexamethasone, overnight; activation, % at 9.1 µM; hit rate 1% among 370,000; AID 652017; in the data active = activation above about 7.8%;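 also: 0% = vehicle wells and 100% = reference activator wells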
GRIN3A LBD mod: modulates the human NR3A ligand-binding domain; Tm shift relative to glycine control, % at 25 µM; AID 1259313; NR3A LBD differential scanning fluorimetry, Tm shift; 0% = protein alone, 100% = glycine-bound protein; hit rate 2.5% among 340,000;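 active = melting temperature shift of at least 10% of the positive control shift, at one fixed dose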
SKN-1 block: C. elegans SKN-1 inhibition. C. elegans VP596 Pgst-4::GFP/RFP ratio, acrylamide-induced, 24 h. inhibition, % at 21.8 µM. hit rate 0.49% among 360,000. AID 624304;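 active = interference check ratio from 0.5 to 1.5 plus GFP to RFP signal ratio inhibition reaching or exceeding a fixed threshold, cut at about 30% in these data, passing the limit was not always enough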
The depositor's hits bear a star; ? = inconclusive; . = not tested or not shown. Shown are actives, neighbours in structure and some others; about 5.2% of the full set was active somewhere.

SMILES	Vif inh	esBAF inh	NadD inh	SMARCA2 act	GRIN3A LBD mod	SKN-1 block
COCCNC(=O)C[C@@H]1CC[C@@H]2[C@H](COC[C@H](O)CN2C(=O)Nc2ccccc2OC)O1	.	-8	.	.	.	.
NC(=O)NC(=O)COC(=O)c1ccccc1Oc1ccccc1	-6	-6	0	0	11*	13
CC(C)C[C@H](NC(=O)C1(c2ccccc2)CCN(C(=O)[C@H]2CSCN2C(=O)OC(C)(C)C)CC1)C(=O)O	-3	.	4	-1	14*	10
COC(=O)c1ccccc1NC(=O)CSc1nnc(C(CO)NC(=O)c2ccccc2Cl)n1C (stereo not given)	-5	-14	-2	0	-1	3
COc1ccc(CC2NCCC3=CC(=O)CCC32)cc1O (stereo not given)	146*	-5	-3	0	0	-1
CCNC(=O)C[C@@H]1CC[C@H]2[C@@H](COc3ccc(NC(=O)c4cccc(C(F)(F)F)c4)cc3C(=O)N2C)O1	.	-3	.	.	.	.
CS(=O)(=O)Nc1ccc(C(=O)CSc2nnc(C3CC3)n2C2CC2)cc1	4	4	-4	-3	2	11
CCc1nnc(NC(=O)c2sc3nc4c(cc3c2N)CCCCC4)s1	-1	.	19	6	-3	8
Brc1ccc(-c2cn3c(n2)SCC3)cc1	-11	58*	-2	-2	0	10
CC(=O)Nc1ccc(NC(=O)c2cc(-c3ccc(C)c(C)c3O)n[nH]2)cc1	-1	24	-1	1	39*	3
CC[n+]1c(/C=C(\C)Nc2ccccc2)sc2ccccc21	-9	.	17	-2	0	11
Cc1ccnc(NC(=O)/C=C/c2ccccc2Cl)c1	19	-58	4	4	20*	6
COc1ccc(CN(C)C[C@@H]2Oc3c(NS(=O)(=O)c4ccc(C)cc4)cccc3C(=O)N([C@H](C)CO)C[C@H]2C)cc1	.	-1	.	.	.	.
O=C(c1cccs1)c1coc2ccc(O)cc12	24	67*	-6	7	-25	-11
CCSc1ncc(/C=N/Nc2ccccc2)n1C	8	26	0	4	-2	45*
CNc1ccccc1-n1ccc(-c2ccccc2)n1	.	60*	3	-1	3	1
Clc1cccc(-c2nc3ccc(Br)cn3c2Cc2ccccc2)c1	.	7	8	4	.	36*
C=C1CCC[C@]2(C)C[C@H]3OC(=O)C(CNCCN(C)C)[C@H]3CC12 (stereo not given in full)	-4	-10	-3	5	-1	37*
Cn1c(=O)n(CCOc2ccc(Cl)cc2Cl)c2ccccc21	2	.	-9	0	8	-8
O=C(Nc1cccnc1)c1ccc(CSc2ccccc2)cc1	-2	.	4	2	-11	0
COc1cccc(/C=N/NC(=O)c2ccc(OCc3cccc(Br)c3)cc2)c1	-3	3	0	-3	29*	23
Oc1ccc(/C=N/N2CCN(C3c4ccccc4-c4ccccc43)CC2)c(O)c1	-4	.	11	-3	11*	2
CC(C)C#Cc1cnc2c(c1)C(=O)N([C@H](C)CO)C[C@H](C)[C@@H](CN(C)C(=O)C1CCC1)O2	.	0	.	.	.	.
Cc1cc(C(F)(F)F)n2ncc(-c3ccc(F)cc3)c2n1	.	-8	2	-2	1	40*
O=C(O)c1c2c(nc3ccccc13)/C(=C/c1ccc(OC(F)F)cc1)CCC2	-9	59*	7	4	2	9
SMILES	Vif inh	esBAF inh	NadD inh	SMARCA2 act	GRIN3A LBD mod	SKN-1 block
O=C(NNC(=O)c1ccccc1OCc1ccccc1)c1ccccc1O	-15	5	0	-2	-6	-8
Cc1ccc2c(c1)NC(=O)CC(c1ccccc1)=N2	-7	?	6	2	-2	7
O=C(CN1CCCCCC1)Nc1ccccc1F	-6	6	-4	-3	4	-4
O=C(c1cccc(Br)c1)c1coc2ccc(O)cc12	0	70*	-11	4	-15	5
Cc1ccccc1Nc1n[nH]c(=S)s1	.	11	20	-2	.	2
Cc1ccc(S(=O)(=O)/C(C#N)=C/c2c(N3CC(C)OC(C)C3)nc3ccccn3c2=O)cc1 (stereo not given)	67*	2	3	1	-2	-1
O=C(NC(=S)Nc1cc(C(F)(F)F)ccc1Cl)c1ccccc1	-1	25	-7	0	-6	26
C[C@@H]1CCCCO[C@@H](CN(C)C(=O)Nc2ccccc2)[C@H](C)CN([C@@H](C)CO)C(=O)c2cc(N(C)C)ccc2O1	.	-3	.	.	.	.
O=C(C=Cc1ccccc1)c1cc(Br)ccc1O	?	29	-5	1	9	43*
CC(C)COC(=O)N(C)C[C@@H]1OCc2ccccc2-c2c(n(C)c3ccccc23)C(=O)N([C@H](C)CO)C[C@@H]1C	.	2	.	.	.	.
Cc1ccc2[nH]c(C(=O)Nc3ccc(F)cc3)cc2c1	-11	62*	6	2	5	5
OC(c1ccc(Cl)cc1)c1ncc(-c2ccccc2F)[nH]1 (stereo not given)	3	51*	2	3	.	17
NC(=S)Nc1ccc(Oc2ccc(NC(N)=S)cc2)cc1	-1	0	4	2	14*	-1
Cc1nnc(SCc2ccccc2)nc1-c1ccccc1	-8	83*	-12	3	5	24
Cn1c(/C(C#N)=C(\O)c2ccccc2Cl)nc2ccccc21	-5	.	-4	-4	-6	0
O=C1NC(c2cc(Cl)cc([N+](=O)[O-])c2O)Nc2ccccc21 (stereo not given)	.	-2	9	-2	14*	3
COc1ccc2oc(C(=O)Nc3nc(C)cs3)c(C)c2c1	20	22	5	2	20*	0
COc1ccccc1N=Nc1nc(-c2ccccc2)c(-c2ccccc2)[nH]1	-25	.	21	0	-15	36*
Cc1nc(N2CCC(C)CC2)c2c(C)c(C(=O)Nc3ccc(C(F)(F)F)cc3)sc2n1	-20	.	10	-3	13*	8
O=C(N/N=C/c1cc([N+](=O)[O-])ccc1O)c1c[nH]c2ccccc12	9	.	0	3	27*	7
Cc1noc(C)c1S(=O)(=O)N(C)C[C@H]1OCCCC[C@@H](C)Oc2ccc(NC(=O)CCC(F)(F)F)cc2C(=O)N([C@@H](C)CO)C[C@@H]1C	.	1	.	.	.	.
Cc1ccc(-c2cc3nc(-c4ccccc4)cc(N)n3n2)cc1	-9	.	6	1	13*	3
C[C@H](CO)N1C[C@H](C)[C@H](CN(C)C(=O)c2ccncc2)Oc2cc(C3=CCCC3)ccc2S1(=O)=O	.	-2	.	.	.	.
Cc1noc(C)c1NC(=O)N(C)C[C@H]1Oc2ccc(NS(=O)(=O)c3cccs3)cc2CC(=O)N([C@H](C)CO)C[C@@H]1C	.	3	.	.	.	.
C[C@@H]1CN([C@H](C)CO)C(=O)c2cc(C#CC3CCCC3)cnc2O[C@H]1CN(C)C(=O)C1CCCCC1	.	-1	.	.	.	.

High-throughput results from PubChem.
